This is one part of a sample in which hits are shown more often than they occur.
LmPK inhibitor: blocks Leishmania mexicana pyruvate kinase activity. Q27686. purified LmPK, Kinase-Glo ATP luminescence, 1 h. Potency, µM (top dose mostly 57.5 µM), for the others: at the highest dose activity change, negative = inhibition, usual class: inhibitors. 290,000 tested, 0.37% active. AID 1721; note: potency is the fitted concentration of half-maximal effect; % is set by controls: 0 for no effect and ±100 for the full control effect
Target sequence (Q27686 whole entry, looked up): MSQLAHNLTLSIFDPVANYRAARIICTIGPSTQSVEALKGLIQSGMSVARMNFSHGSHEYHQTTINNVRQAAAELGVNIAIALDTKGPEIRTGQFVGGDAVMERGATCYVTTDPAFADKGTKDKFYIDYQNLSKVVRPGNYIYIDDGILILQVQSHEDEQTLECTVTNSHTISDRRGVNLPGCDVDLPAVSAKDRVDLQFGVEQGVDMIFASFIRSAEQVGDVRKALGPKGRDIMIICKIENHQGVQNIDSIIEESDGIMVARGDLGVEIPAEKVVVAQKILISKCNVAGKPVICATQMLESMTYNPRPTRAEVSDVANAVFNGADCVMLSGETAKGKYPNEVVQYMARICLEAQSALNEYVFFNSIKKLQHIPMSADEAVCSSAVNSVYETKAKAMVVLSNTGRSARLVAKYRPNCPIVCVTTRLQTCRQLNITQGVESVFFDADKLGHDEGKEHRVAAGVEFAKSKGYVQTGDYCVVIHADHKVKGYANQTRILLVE
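Purified LmPK (0.1 nM) with 0.5 mM PEP and 0.1 mM ADP in imidazole buffer pH 7.2 with MgCl2/KCl, 1 h at room temperature. ATP formed was read by luciferase luminescence and normalized to no-enzyme and uninhibited controls.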
CHX counter: counter-screen hit for Shiga toxin inhibitors, cycloheximide; cell reporter, cycloheximide protein synthesis inhibition counterscreen; max response, %; 300,000 tested, 12% active; AID 2314; in the data active = max response mostly above about 13%, no sharp cut-off; inactive = mostly below about 14%; note: read at 38.3 µM for the half of the compounds with a filed dose; 0% is about no effect
TbPYK inhibitor: T. brucei pyruvate kinase inhibition | Q57TT1 | TbPYK enzyme, Kinase-Glo Plus ATP luminescence, 45 min | Potency, µM (top dose mostly 76.8 µM), inactives show top-dose activity, negative = inhibition, hits mostly inhibitors | 410,000 tested, 0.12% active; note: potency is the fitted concentration of half-maximal effect; % is set by controls: 0 for no effect and ±100 for the full control effect; nearly all actives have a fitted effect of over 50% in size
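Quantitative HTS: titrated library compounds versus trypanosomal pyruvate kinase in TEA buffer (pH 7.2) containing KCl, MgCl2, BSA and Tween-20. Reactions were initiated with ADP, 130 uM final. Kinase-Glo Plus luminescence was read after 45 min at RT.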
Sm TGR inh: blocks Schistosoma mansoni thioredoxin glutathione reductase; purified TGR, DTNB reduction, TNB absorbance 405 nm; Potency, µM (highest dose often 114 µM), for the others: at the top dose activity change, negative = inhibition, most hits filed as inhibitors; 360,000 tested, 3% active; AID 485364; note: potency is the fitted concentration of half-maximal effect; % is set by controls: 0 for no effect and ±100 for the full control effect; nearly all actives have a fitted effect of over 60% in size
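Kinetic colorimetric format: TGR-catalysed, NADPH-driven DTNB reduction monitored via TNB absorbance. Enzyme dispensed at 20 nM; compound exposure 15 min at room temperature before reaction start.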
Shiga inhibitor: blocks Shiga toxin action in Vero cells. AID 2315. inhibition, % at 38.7 µM. 290,000 tested, 9.2% active. Vero cells, Shiga toxin protein synthesis inhibition reporter; in the data active = inhibition mostly above about 28%, no sharp cut-off; inactive = mostly below about 43%; note: 0% is about no effect
FBPA Giardia inh: inhibitors of Giardia lamblia fructose-1,6-bisphosphate aldolase | A8B2U2 | purified Giardia FBPA | Potency, µM (titrated, usually from 59.6 µM), without a hit: at the top dose activity, negative = inhibition, hits mostly inhibitors | 290,000 tested, 0.71% active | AID 2451; note: potency is the fitted concentration of half-maximal effect; % is set by controls: 0 for no effect and ±100 for the full control effect; nearly all actives have a fitted effect of over 55% in size
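40 nM FBPA preincubated 10 min at RT with compound (up to 57.5 uM final), then substrate plus GAPDH/TPI/NAD/arsenate coupling and diaphorase/resazurin added. Fluorescence read after 20 min at RT, 525/598 nm.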
Starred values were filed as active, the others as inactive; i = inactive; ? = inconclusive; nt = not tested or not shown; + = active, no number; [ ] = dose if it differs, or a comment. Unless noted, calls come from the whole dose curve; as a rule, active = well fitted curve in the direction sought with a large enough effect; inconclusive = small, poorly fitted or top-dose-only effect, or another doubt; inactive = no such curve, though single readings can be large; an effect the other way counts as inactive or inconclusive.

SMILES	LmPK inhibitor	CHX counter	TbPYK inhibitor	Sm TGR inh	Shiga inhibitor	FBPA Giardia inh
CCOC(=O)c1cnn(-c2ncnc3c2oc2ccccc23)c1N	-10.2%	15.9*	-2.8%	2.2%	68.4	2.0%
COc1ccc(C(=O)Nc2nc3ccccc3s2)c(OC)c1	-13.6%	-7.0	?	-3.9%	-20.4	-2.3%
O=C(NCC(=O)N1CCC(Cc2ccccc2)CC1)c1ccc(Cl)cc1	-9.8%	0.5	-9.5%	-24.1%	7.3	nt
O=C(N/N=C/c1ccc[nH]1)c1ccc([N+](=O)[O-])cc1	-3.2%	19.8*	8.4%	3.6%	16.6	1.8%
O=C(NC1CC1)c1ccc(COc2ccc(F)cc2)o1	-5.2%	14.4	2.9%	-25.9%	25.0	-3.4%
CC(=O)c1cc(-c2ccc(F)cc2)n(CCC(=O)Nc2nc3ccc(C)cc3s2)c1C	nt	nt	0.4%[15.4 µM]	11.1%	nt	nt
Cc1ccc(C(=O)Nc2ccc3c(c2)ncn3C)cc1	-7.6%	25.8*	1.2%	4.2%	112.1*	3.4%
Cc1noc(C)c1S(=O)(=O)N(CC(=O)NCc1ccccc1Cl)c1ccc(C(C)C)cc1	nt	nt	1.9%	0.4%	nt	nt
CCOc1cc(/C=N/N=C2/NC(=O)C(CC(=O)O)S2)ccc1OCc1ccc(Cl)cc1 (stereo not drawn)	12.6µM*	-3.5	?	8.9%	-1.0	5.5%
COc1cc2c(cc1OC)C(/C=C/c1ccc(OC)c(OC)c1OC)=NCC2	nt	nt	nt	nt	nt	-6.7%
Cc1ccc(CNC(=O)CN(C)S(=O)(=O)c2cccs2)cc1	-0.9%[11.5 µM]	27.5*	-1.8%	7.5%	22.7	1.2%
O=S(=O)(/N=C(/Nc1ccccn1)c1ccc(Cl)cc1)c1ccc(Cl)cc1	2.9%	48.9*	-5.1%	0.0%	20.1	4.2%
O=C1[C@@H]2[C@H]3C(=CC[C@@H]2C(=O)N1Cc1ccccc1)C1(OCCCO1)[C@H]1O[C@@H]1[C@H]3O	nt	nt	nt	nt	nt	-9.3%[12.9 µM]
CC(C)c1ccc(Nc2ncccc2C(=O)O)cc1	-13.2%	42.9*	3.8%	7.2%[57.1 µM]	15.2	?
COc1ccccc1/C=N/NC(=O)c1cccc2ccccc12	2.1%	-2.8	-18.1%	11.6%	nt	4.9%
C=CCn1c(O)c(/C(C)=N/N2CCCCC2)c(=O)[nH]c1=O	4.6%	38.3	1.0%	1.5%	75.2*	-0.3%
O=C(NC1CC1)c1cc(-c2ccco2)nc2ccccc12	6.6%	-2.9	-16.5%	10µM*	-5.0	?
Fc1ccccc1Nc1nc2c(s1)CCc1ccccc1-2	-4.6%	72.5*	nt	?	85.5*	19.9µM*
Clc1ccccc1-c1nnn(Cc2ccc(-c3nn[nH]n3)cc2)n1	-1.6%	-2.1	-16.6%	-2.4%	-12.8	?
CSc1oc(-c2ccco2)nc1S(=O)(=O)c1ccc(F)cc1	7.7%	-1.5	-8.7%	44.7µM*	-4.2	-24.0%
Cc1cccc(-c2nnn(CC/C(N)=N/O)n2)c1	-2.3%	22.9*	0.0%	-9.8%	+	-0.2%
CCCn1c(C)nc2c(N3CCOCC3)nc(C)nc21	nt	nt	nt	nt	nt	1.8%
O=C(N1CCOCC1)N1CCN(CC(O)COc2ccc3ccccc3c2)CC1 (stereo not drawn)	1.5%	-0.9	-1.1%	-0.3%	-15.6	6.0%
COC(=O)N/N=C\c1ccc(OC/C=C/c2ccccc2)cc1	5.6%	14.7*	-5.1%	-22.9%	14.2	4.9%
O=C(CSc1nnc(SCC(=O)c2ccco2)s1)c1ccco1	8.9%	20.2	-11.5%	39.8µM*	15.0	-10.0%
SMILES	LmPK inhibitor	CHX counter	TbPYK inhibitor	Sm TGR inh	Shiga inhibitor	FBPA Giardia inh
COc1ccc(C2=NOC(C(=O)NC3CCCCC3)C2)cc1OC (stereo not drawn)	3.5%	-1.3	0.6%	0.0%	6.4	1.9%
CCC(=O)NC(c1ccc(OC)c(OC)c1)c1cc(Cl)c2cccnc2c1O (stereo not drawn)	6.5%	7.0	-1.6%	-2.8%	2.4	-11.0%
Cc1ccc(OCC(=O)Nc2cccnc2Cl)cc1C	-0.9%	17.8*	2.0%	10.1%	58.4*	-1.2%
C/C(CC(=O)N1CCN(C=O)CC1)=N\NC(=O)c1ccc(Cl)cc1	-7.6%	10.8*	-16.5%	0.0%	30.6	-10.9%
O=C(CNC(=S)NC(=O)c1cccs1)c1ccccc1	3.6%	66.3*	-8.7%	-3.1%	89.6*	-8.5%
CCC(=O)Nc1cccc(NC(=O)c2cc3ccccc3o2)c1	?	45.0*	0.8%	0.0%	99.6*	-9.6%
Cc1scc(-c2n[nH]c(=S)n2Cc2ccccc2)c1C	?	-3.0	3.16µM*	-14.0%	-5.5	13.7%
Cc1ccc(OCc2ccc(C(=O)N3CCCC3)o2)cc1C	1.9%	34.3*	-3.7%	-22.7%	75.8*	-17.9%
C=C1C[C@]23CC[C@H]4C(CO)(CO)C[C@@H](O)C[C@@]4(C)[C@@H]2CC[C@H]1C3	nt	nt	nt	nt	nt	3.9%
CCC(=O)N1CCc2cc(Br)cc(S(=O)(=O)N3CCN(c4cccc(Cl)c4)CC3)c21	nt	nt	-1.8%	2.3%	nt	nt
O=C1OC(c2ccccc2)=N/C1=C\C=C\c1ccco1	3.3%	1.5	-6.1%	?	-8.4	-1.3%
C=CCNC(=O)C1CC(=O)N(c2ccc(OCc3ccccc3Cl)cc2)C1 (stereo not drawn)	-13.4%	33.3*	-0.8%	6.6%	33.2*	-5.8%
C[N+](C)(C)CCC(=O)c1cccc2ccccc12	nt	nt	nt	nt	nt	17.3%
O=C(NCc1ccccc1)C1CCCN(C(=O)c2ccc(F)cc2)C1 (stereo not drawn)	nt	nt	-3.8%	2.1%	nt	nt
O=C1C(=O)c2cccc3cccc1c23	9.3%	-1.2	-9.4%	-0.6%	-3.3	?
COc1ccc(C(=O)/C=C/C(=O)N(CC(=O)NC2CCCCC2)Cc2cccs2)c(O)c1	-6.4%	1.1	?	1.58µM*	8.8	-2.5%
CCc1nnc(NC(=O)c2nc(S(C)(=O)=O)ncc2Cl)s1	nt	nt	4.1%	?	nt	nt
CCSc1nnc(NC(=O)CC)s1	2.8%	-3.8	1.5%	-25.8%	-7.8	0.1%
Cc1ccc(C)c(N=Nc2nc3ccccc3n2C)c1	?	46.6*	3.1%	7.1%	76.5*	-5.6%
CCN(CC)C1CC(=O)N(c2cccc(C)c2)C1=O (stereo not drawn)	-3.0%	0.8	nt	3.55µM*	-3.5	-1.3%
O=C(Nc1cccc(-c2nc3ccccc3o2)c1)c1cc([N+](=O)[O-])ccc1N1CCOCC1	nt	1.1	-0.2%	-1.0%	10.8	nt
O=C(Nc1cccc(F)c1)Nc1ccc(Cl)cn1	4.2%	24.1*	0.9%	1.0%	38.3*	5.0%
COC(=O)C1OC(=O)C2OC23[C@]2(C)C(OC(C)=O)CC4C(C)(C)C(=O)CC[C@]4(C)C2CC[C@@]13C (stereo partly drawn)	nt	nt	nt	nt	nt	-0.2%
CCN(CC)CCn1c(NC(=O)c2ccc(C(F)(F)F)cc2)nc2ccccc21	2.0%	-3.1	-0.4%	-11.4%	-9.7	-9.0%
C/C=C(/C)C(=O)O[C@H]1CC(C)=CC(=O)[C@@]2(C)CC[C@@](O)(C(C)C)[C@H]12	nt	-5.0	nt	nt	-5.6	3.9%
CCN(CC)C(=O)c1cc2c(=O)c3cc(F)ccc3oc2nc1C	-0.7%	38.5*	1.1%	nt	63.7*	4.0%
